Of roughly 7,900 targets only a part is listed; those with a hit were picked by preference. About 0.6% of all pairs of compound and target were hits. Values without a mark were called inactive.
Columns and labels:
Test in all cases: log2 fold change, soluble protein after heating vs DMSO (PISA); higher = thermal stabilisation; K562 cells, 10 uM, 30 min; active = over 0.2 and 3.5 SD of the protein, either way, in both replicates (recomputed)
[1] = compound: COC1=CC=C(C=C1)CN2C=CC3=C2C=C(C=C3)C(=O)NO
Method in brief: (§1)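 K562 cells at 2×10^6 cells/mL were treated for 30 min with 10 μM compound, and aliquots were heated for 3 min over 48°C-58°C before pooling. Extraction used PBS with 0.5% NP-40 at 4°C, and soluble protein was the supernatant after 21,000xg for 90 min, measured by TMTpro 16plex LC-MS/MS with channel sums equalised. Thermal stability values, relative to control samples and from duplicates, are log2 fold changes.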

[2] = compound: CON(C)C(=O)N1N=C(c2cc(F)ccc2F)S[C@@]1(CCCN)c1ccccc1 [filanesib]
Method in brief: as §1

[3] = compound: CO[C@H]1C[C@@H]2CC[C@@H](C)[C@@](O)(O2)C(=O)C(=O)N2CCCC[C@H]2C(=O)O[C@H]([C@H](C)C[C@@H]2CC[C@H](n3cnnn3)[C@H](OC)C2)CC(=O)[C@H](C)/C=C(\C)[C@@H](O)[C@@H](OC)C(=O)[C@H](C)C[C@H](C)/C=C/C=C/C=C/1C [zotarolimus]
Method in brief: as §1

[4] = compound: COc1cc(C(=O)O)ccc1NC(=O)[C@@H]1N[C@@H](CC(C)(C)C)[C@](C#N)(c2ccc(Cl)cc2F)[C@H]1c1cccc(Cl)c1F [idasanutlin]
Method in brief: as §1

[5] = compound: COc1cc(Nc2ncc3c(n2)-c2ccc(Cl)cc2C(c2c(F)cccc2OC)=NC3)ccc1C(=O)O [alisertib]
Method in brief: as §1

[6] = compound: COc1cc2nc(-c3cc(F)ccc3O)nc(N[C@@H]3CNC[C@H]3C(C)(C)O)c2cc1OC
Method in brief: as §1

[7] = compound: COc1cc2ncnc(Nc3ccc(F)c(Cl)c3)c2cc1OCCCN1CCOCC1 [gefitinib]
Method in brief: as §1

[8] = compound: COc1cccc2cc(-c3nc([C@H]4CC[C@H](C(=O)O)CC4)n4ncnc(N)c34)[nH]c12
Method in brief: as §1

[9] = compound: CS(=O)(=O)CCNCc1ccc(-c2ccc3ncnc(Nc4ccc(OCc5cccc(F)c5)c(Cl)c4)c3c2)o1 [lapatinib]
Method in brief: as §1

[10] = compound: CS(=O)(=O)N1CCN(Cc2cc3nc(-c4cccc5[nH]ncc45)nc(N4CCOCC4)c3s2)CC1 [pictilisib]
Method in brief: as §1

Chain of UniProt Q7Z4V5 (Q7Z4V5 whole entry, looked up): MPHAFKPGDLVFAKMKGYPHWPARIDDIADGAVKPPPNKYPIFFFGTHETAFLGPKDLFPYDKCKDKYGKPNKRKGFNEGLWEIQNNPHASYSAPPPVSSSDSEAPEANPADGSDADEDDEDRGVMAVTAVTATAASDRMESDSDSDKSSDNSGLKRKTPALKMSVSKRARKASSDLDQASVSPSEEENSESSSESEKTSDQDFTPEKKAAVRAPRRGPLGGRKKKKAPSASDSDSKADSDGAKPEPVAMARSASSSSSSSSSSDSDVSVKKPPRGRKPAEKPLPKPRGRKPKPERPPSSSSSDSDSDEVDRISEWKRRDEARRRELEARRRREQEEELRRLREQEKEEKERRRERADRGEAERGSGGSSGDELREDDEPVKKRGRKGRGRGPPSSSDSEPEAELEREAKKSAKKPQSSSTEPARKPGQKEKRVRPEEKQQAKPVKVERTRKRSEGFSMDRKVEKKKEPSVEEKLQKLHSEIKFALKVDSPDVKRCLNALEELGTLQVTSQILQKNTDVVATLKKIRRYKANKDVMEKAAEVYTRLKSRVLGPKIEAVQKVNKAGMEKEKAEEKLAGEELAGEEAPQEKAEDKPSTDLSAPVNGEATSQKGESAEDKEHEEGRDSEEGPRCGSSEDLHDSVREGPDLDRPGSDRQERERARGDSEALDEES
Chain of UniProt Q9UKN8 (Q9UKN8 whole entry, looked up): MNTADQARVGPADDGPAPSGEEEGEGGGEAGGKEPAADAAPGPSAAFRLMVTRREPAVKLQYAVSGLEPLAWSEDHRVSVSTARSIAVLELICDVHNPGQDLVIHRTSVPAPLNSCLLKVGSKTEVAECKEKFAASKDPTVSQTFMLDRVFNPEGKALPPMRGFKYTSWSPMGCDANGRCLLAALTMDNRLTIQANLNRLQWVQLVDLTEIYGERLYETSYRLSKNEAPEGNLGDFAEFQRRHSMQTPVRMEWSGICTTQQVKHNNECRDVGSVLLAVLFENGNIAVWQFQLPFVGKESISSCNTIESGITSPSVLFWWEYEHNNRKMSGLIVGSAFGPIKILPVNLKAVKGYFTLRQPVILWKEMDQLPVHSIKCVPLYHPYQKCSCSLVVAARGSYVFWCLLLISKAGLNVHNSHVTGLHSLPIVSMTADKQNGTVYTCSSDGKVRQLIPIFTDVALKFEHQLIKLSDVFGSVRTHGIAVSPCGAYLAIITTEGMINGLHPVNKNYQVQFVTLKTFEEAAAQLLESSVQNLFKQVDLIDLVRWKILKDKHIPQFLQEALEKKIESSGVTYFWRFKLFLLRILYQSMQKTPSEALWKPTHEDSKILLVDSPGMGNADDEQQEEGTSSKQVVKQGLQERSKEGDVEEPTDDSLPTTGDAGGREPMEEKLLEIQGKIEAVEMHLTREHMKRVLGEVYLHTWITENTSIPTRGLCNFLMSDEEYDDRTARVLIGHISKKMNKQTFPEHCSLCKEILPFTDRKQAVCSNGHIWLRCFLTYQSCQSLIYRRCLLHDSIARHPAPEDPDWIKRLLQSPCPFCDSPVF
Chain of UniProt P60520 (P60520 whole entry, looked up): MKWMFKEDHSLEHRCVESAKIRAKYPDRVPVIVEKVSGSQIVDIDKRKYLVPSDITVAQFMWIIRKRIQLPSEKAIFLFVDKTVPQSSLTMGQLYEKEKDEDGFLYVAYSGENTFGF
Chain of UniProt P13807 (P13807 whole entry, looked up): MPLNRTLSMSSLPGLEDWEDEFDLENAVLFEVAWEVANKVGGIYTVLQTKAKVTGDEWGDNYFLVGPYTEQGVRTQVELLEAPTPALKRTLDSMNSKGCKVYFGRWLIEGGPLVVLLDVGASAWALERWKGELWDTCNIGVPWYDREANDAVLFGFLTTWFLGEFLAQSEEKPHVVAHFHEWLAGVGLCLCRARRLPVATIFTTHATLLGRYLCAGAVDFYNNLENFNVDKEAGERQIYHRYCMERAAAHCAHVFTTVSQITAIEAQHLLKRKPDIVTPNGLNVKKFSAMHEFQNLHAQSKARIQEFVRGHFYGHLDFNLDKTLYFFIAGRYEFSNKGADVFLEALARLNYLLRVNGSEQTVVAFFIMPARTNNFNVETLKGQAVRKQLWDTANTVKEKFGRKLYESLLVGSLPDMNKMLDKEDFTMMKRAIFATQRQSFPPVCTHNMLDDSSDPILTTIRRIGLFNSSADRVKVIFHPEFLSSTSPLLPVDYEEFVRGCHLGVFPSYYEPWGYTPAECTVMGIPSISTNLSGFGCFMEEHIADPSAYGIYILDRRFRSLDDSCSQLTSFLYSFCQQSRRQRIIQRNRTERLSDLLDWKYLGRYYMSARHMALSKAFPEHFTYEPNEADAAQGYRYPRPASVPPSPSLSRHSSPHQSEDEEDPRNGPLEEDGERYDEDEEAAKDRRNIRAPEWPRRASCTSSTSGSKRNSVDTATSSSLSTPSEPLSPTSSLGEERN
Chain of UniProt O95363 (O95363 whole entry, looked up): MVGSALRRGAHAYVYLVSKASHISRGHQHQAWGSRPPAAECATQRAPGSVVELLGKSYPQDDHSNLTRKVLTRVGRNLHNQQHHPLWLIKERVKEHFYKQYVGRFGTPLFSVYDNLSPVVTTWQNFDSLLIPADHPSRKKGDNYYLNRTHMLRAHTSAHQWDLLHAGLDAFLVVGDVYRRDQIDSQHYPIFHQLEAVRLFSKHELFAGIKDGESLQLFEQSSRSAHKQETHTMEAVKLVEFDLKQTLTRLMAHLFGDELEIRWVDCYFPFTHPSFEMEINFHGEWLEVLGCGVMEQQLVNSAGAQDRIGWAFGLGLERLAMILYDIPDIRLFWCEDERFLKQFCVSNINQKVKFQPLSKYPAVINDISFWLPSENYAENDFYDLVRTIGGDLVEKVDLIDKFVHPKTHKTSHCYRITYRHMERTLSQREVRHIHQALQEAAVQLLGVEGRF
Chain of UniProt P46976 (P46976 whole entry, looked up): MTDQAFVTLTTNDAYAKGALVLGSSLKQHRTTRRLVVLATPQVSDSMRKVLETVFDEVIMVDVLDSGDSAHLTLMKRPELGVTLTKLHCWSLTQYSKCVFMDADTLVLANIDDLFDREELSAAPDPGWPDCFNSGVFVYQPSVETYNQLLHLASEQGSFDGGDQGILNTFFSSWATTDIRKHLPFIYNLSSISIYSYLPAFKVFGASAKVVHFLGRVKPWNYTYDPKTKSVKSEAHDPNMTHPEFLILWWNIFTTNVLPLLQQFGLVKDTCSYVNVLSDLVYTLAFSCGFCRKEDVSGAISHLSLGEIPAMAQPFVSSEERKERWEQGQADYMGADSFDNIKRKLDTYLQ
Chain of UniProt Q1KMD3 (Q1KMD3 whole entry, looked up): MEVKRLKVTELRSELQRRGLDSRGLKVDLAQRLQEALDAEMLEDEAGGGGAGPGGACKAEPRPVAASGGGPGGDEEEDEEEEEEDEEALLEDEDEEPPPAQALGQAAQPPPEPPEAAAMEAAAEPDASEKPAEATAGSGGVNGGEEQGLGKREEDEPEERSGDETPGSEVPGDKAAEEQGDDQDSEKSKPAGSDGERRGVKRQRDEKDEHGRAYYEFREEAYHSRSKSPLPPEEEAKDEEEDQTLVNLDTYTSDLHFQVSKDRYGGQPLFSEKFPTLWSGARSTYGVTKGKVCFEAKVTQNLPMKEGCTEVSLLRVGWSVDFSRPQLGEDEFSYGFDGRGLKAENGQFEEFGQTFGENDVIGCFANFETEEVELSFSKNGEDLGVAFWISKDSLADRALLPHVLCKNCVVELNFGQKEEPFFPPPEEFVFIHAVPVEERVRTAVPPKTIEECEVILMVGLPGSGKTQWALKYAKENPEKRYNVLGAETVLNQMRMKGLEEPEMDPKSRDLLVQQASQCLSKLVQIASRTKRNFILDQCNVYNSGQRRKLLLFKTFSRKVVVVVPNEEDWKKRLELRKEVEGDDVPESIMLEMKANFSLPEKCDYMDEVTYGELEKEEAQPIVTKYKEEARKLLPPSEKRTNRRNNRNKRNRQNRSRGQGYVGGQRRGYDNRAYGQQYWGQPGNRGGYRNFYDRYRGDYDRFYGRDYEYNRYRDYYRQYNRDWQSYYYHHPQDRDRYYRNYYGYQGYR
Chain of UniProt Q92917 (Q92917 whole entry, looked up): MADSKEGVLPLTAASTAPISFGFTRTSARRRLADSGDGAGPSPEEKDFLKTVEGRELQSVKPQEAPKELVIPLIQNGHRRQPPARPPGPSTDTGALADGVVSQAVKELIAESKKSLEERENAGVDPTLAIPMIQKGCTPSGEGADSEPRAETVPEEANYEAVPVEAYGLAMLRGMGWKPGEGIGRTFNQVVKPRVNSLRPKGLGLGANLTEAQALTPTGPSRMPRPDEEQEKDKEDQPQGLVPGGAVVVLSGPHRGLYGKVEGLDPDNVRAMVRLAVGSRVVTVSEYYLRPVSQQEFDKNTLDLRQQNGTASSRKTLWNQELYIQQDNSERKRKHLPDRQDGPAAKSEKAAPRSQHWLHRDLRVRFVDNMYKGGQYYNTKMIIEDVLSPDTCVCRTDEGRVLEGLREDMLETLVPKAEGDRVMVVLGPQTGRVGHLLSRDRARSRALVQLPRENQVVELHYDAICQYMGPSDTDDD
Chain of UniProt P55084 (P55084 whole entry, looked up): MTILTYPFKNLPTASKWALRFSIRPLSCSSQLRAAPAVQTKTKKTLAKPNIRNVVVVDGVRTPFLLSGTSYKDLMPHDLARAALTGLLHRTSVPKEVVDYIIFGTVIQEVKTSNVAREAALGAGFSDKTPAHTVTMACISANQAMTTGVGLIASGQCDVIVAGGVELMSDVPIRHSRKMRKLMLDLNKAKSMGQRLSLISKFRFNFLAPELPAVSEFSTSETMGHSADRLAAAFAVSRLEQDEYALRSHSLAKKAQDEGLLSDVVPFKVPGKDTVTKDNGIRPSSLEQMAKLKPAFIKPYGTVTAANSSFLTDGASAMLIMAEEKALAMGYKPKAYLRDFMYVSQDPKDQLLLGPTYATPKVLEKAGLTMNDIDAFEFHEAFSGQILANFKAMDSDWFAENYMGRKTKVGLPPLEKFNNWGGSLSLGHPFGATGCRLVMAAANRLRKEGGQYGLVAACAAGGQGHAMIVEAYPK

Row | Target | log2 fold change [1] | log2 fold change [2] | log2 fold change [3] | log2 fold change [4] | log2 fold change [5] | log2 fold change [6] | log2 fold change [7] | log2 fold change [8] | log2 fold change [9] | log2 fold change [10]
1 | HSPA8 (UniProt E9PN89) | -0.312 | 0.126 | -0.036 | 0.113 | 0.042 | 0.191 | 0.035 | 0.126 | -0.426 | 0.134
2 | HMGCR isoform 3 (UniProt P04035) | -0.097 | -0.027 | 0 | 0.188 | -0.146 | 0.166 | 0.01 | -0.045 | -0.066 | -0.13
3 | GPAT4 (UniProt Q86UL3) | -0.034 | -0.024 | 0.055 | -0.093 | 0.01 | 0.188 | 0.006 | -0.046 | -0.031 | 0.036
4 | GABARAPL2 (UniProt P60520) | 0.185 | -0.01 | -0.036 | -0.072 | 0.016 | 0.033 | -0.014 | 0 | -0.006 | -0.059
5 | FRA10AC1 isoform 3 (UniProt Q70Z53) | -0.022 | 0.179 | -0.049 | -0.319 | -0.033 | 0.068 | 0 | -0.005 | -0.064 | -0.11
6 | HIST2H3A (UniProt Q71DI3) | 0.037 | 0.268 | -0.167 | 0.508 | 0.001 | -0.106 | 0.061 | -0.367 | 0.065 | -0.021
7 | HDGFL2 (UniProt Q7Z4V5) | 0.032 | 0.056 | -0.025 | 0.012 | -0.051 | -0.013 | 0.025 | 0.04 | -0.019 | -0.004
8 | GTF3C4 (UniProt Q9UKN8) | -0.038 | 0.034 | 0.019 | -0.003 | -0.032 | 0.007 | 0.058 | -0.011 | 0.029 | 0.028
9 | GNB2 (UniProt P62879) | -0.051 | 0.034 | -0.006 | -0.058 | -0.068 | 0.089 | 0.085 | -0.071 | 0 | 0.13
10 | HIP1R (UniProt O75146) | -0.011 | -0.039 | -0.034 | -0.046 | 0.114 | 0.027 | -0.025 | 0 | -0.041 | -0.011
11 | HNRNPC isoform 2 (UniProt P07910) | 0.009 | 0.39 | -0.024 | 0.796 | -0.052 | -0.041 | 0.002 | -0.065 | -0.026 | 0.065
12 | GSTP1 (UniProt P09211) | -0.033 | -0.038 | 0.004 | -0.033 | -0.003 | -0.003 | 0.021 | 0.069 | -0.032 | 0.035
13 | GOLPH3 (UniProt Q9H4A6) | 0.011 | -0.03 | 0.048 | -0.057 | -0.024 | 0.131 | 0.023 | 0.012 | -0.055 | -0.051
14 | HNRNPUL2 (UniProt Q1KMD3) | -0.012 | 0.156 | -0.015 | 0.083 | -0.026 | 0.105 | -0.02 | 0.005 | -0.018 | 0.035
15 | HADHB (UniProt P55084) | 0.248 | 0.094 | 0.038 | -0.263 | -0.026 | 0.217 | 0.17 | -0.085 | 0.086 | 0.383
16 | FDXR isoform 7 (UniProt P22570) | -0.005 | -0.122 | 0.021 | -0.179 | -0.019 | 0.06 | 0.048 | 0.074 | -0.057 | 0.201
17 | HRC (UniProt P23327) | -0.089 | 0.019 | -0.032 | 0.035 | -0.059 | -0.008 | 0.035 | -0.007 | -0.039 | 0.017
18 | GPKOW (UniProt Q92917) | -0.055 | -0.118 | 0.024 | -0.06 | 0.039 | -0.021 | 0.047 | 0.11 | -0.005 | -0.037
19 | FARS2 (UniProt O95363) | -0.171 | -0.122 | -0.049 | -0.076 | 0.137 | 0.033 | -0.114 | 0.113 | -0.061 | 0.071
20 | GSR (UniProt P00390) | 0.023 | -0.065 | -0.039 | -0.049 | -0.032 | 0.015 | -0.016 | 0.043 | -0.057 | 0.036
21 | FNTA (UniProt P49354) | 0.162 | 0.069 | 0.019 | -0.062 | -0.074 | -0.01 | 0.056 | 0.044 | 0.04 | -0.005
22 | GHDC (UniProt Q8N2G8) | -0.026 | -0.127 | 0.021 | 0.061 | -0.057 | -0.13 | 0.037 | 0.087 | 0.042 | 0.042
23 | FDFT1 (UniProt P37268) | 0.123 | 0.401 (active) | 0.014 | 0.013 | 0.008 | -0.052 | -0.01 | 0.042 | -0.023 | 0
24 | ICAM1 (UniProt P05362) | -0.018 | 0.132 | -0.038 | 0.042 | 0.002 | 0.08 | 0.029 | 0.104 | -0.028 | 0
25 | HIP1 (UniProt O00291) | 0.022 | -0.026 | 0.017 | -0.003 | -0.269 | 0.029 | 0.016 | 0.047 | 0.059 | 0
26 | GYS1 (UniProt P13807) | -0.045 | 0.045 | 0.124 | 0.462 | -0.026 | -0.109 | -0.006 | -0.165 | 0.013 | 0.219
27 | GYG1 (UniProt P46976) | 0.08 | 0.124 | 0.036 | 0.15 | -0.133 | -0.163 | -0.028 | -0.195 | 0.051 | 0.376 (active)
28 | GLS isoform 3 (UniProt O94925) | -0.021 | -0.029 | 0.008 | -0.26 | -0.003 | 0.216 | 0.041 | 0.031 | 0 | 0.078
29 | FKBP3 (UniProt Q00688) | 0.219 | -0.04 | 0.354 (active) | -0.015 | -0.052 | 0.047 | -0.023 | 0 | -0.029 | 0.004
30 | GALC (UniProt P54803) | 0.007 | -0.017 | -0.071 | -0.121 | 0.049 | 0.099 | -0.014 | 0.066 | 0.042 | 0.159
